From PubChem BioAssay (NCATS)
Inconclusive results are not listed. A call without a number means that no potency is given here. The source made the active and inactive calls. Calls follow the shape of the dose curve; as a rule, active = well fitted curve in the direction sought with a large enough effect; inconclusive = small, poorly fitted or top-dose-only effect, or another doubt; inactive = no such curve, though single readings can be large; an effect the other way counts as inactive or inconclusive.

The molecules below were run on HACAT (assay: qHTS assay to identify novel small-molecules to repurpose for Merkel cell carcinoma treatment (AID 1296009; also: nearly all actives have a fitted effect of over 60% in size)). Conditions: MCC and control cell lines, CellTiter-Glo viability, 72 h; at 44.8 µM (top of the series) unless noted.
Method in brief: (§1)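 72 hr, 37 degree celsius; NPC 8-pt / MIPE 11-pt dose response; compound pinned in DMSO; CellTiter-Glo, 10 min RT, luminescence; normalized to no-cell and DMSO controls.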

With `CN(Cc1cccc(-c2ccncc2)c1)C(=O)Oc1ccc(-c2ccc(C(N)=O)cc2)cc1` as the molecule, how does the outcome read?
Its outcome is “inactive”.

With `CN(C(=O)C(c1ccccc1)c1ccccc1)[C@H](CN1CC[C@H](O)C1)c1ccccc1` as the molecule, how does the outcome read?
The outcome was “inactive”.

With `C/C=C(\C)C(=O)OC1CC2C(CC=C3CC(OC4CC(OC)C(OC5CC(OC)C(OC6CC(OC)C(OC7CC(OC)C(O)C(C)O7)C(C)O6)C(C)O5)C(C)O4)CCC32C)C2(O)CCC(C(C)=O)C12C` (configuration not stated) as the molecule, how does the outcome read?
The outcome was “inactive [at 9.27 µM]”.

With `CN1CCC2=C(C1)c1ccccc1Cc1ccccc12` as the molecule, how does the outcome read?
The outcome was “inactive”.

How did the outcome turn out when `CCCN(CCC)[C@@H]1CCc2ccc3[nH]c(C#N)cc3c2C1` was run?
The outcome was “inactive”.

`Cc1ccc2c(c1)[C@H]1CN(C)CC[C@H]1N2C(=O)CSc1nnnn1-c1ccc(Cl)cc1` was tested. Which outcome did it give?
Its outcome is “inactive”.

Which outcome does the source give for `CC(=O)OC[C@]12[C@H](OC(C)=O)C(=O)[C@@H]3[C@@H](O)[C@@]14O[C@@]3(C)COC(=O)c1cccnc1[C@@H](C)[C@H](C)C(=O)O[C@@H]([C@H](OC(C)=O)[C@@H]2OC(C)=O)[C@]4(C)O` here?
Its outcome is “inactive [at 17.4 µM]”.

What follows are molecules tested on NIH3T3 in the same assay as above. Conditions: MCC and control cell lines, CellTiter-Glo viability, 72 h; at 44.8 µM (top of the series) unless noted.
Method in brief: as §1

For `C/C=C(\C)C(=O)OC1CC2C(CC=C3CC(OC4CC(OC)C(OC5CC(OC)C(OC6CC(OC)C(OC7CC(OC)C(O)C(C)O7)C(C)O6)C(C)O5)C(C)O4)CCC32C)C2(O)CCC(C(C)=O)C12C` (configuration not stated), which outcome is on record?
The outcome was “inactive [at 9.27 µM]”.

`CN(C)[C@@H]1C(=O)C(C(N)=O)=C(O)[C@@]2(O)C(=O)C3=C(O)c4c(O)ccc(Cl)c4[C@@](C)(O)C3C[C@@H]12` (some centres not stated) was tested. Which outcome did it give?
The outcome was “inactive”.

With `CCCN(CCC)[C@@H]1CCc2ccc3[nH]c(C#N)cc3c2C1` as the molecule, how does the outcome read?
Its outcome is “inactive”.

`Cc1ccc2c(c1)[C@H]1CN(C)CC[C@H]1N2C(=O)CSc1nnnn1-c1ccc(Cl)cc1` was tested. Which outcome did it give?
Its outcome is “inactive”.

These molecules were tested on C33A (assay: Primary qHTS to identify gynecologic anti-cancer compounds using libraries of approved drugs and bioactive compounds (AID 1345084; also: nearly all actives have a fitted effect of over 55% in size; also: potency is read from the fitted curve at half-maximal effect)). Conditions: Gynecologic cancer cell panel viability, ATPlite luminescence, 48 h; series mostly up to 57.5 µM.
Method in brief: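 In this quantitative HTS, cell killing is estimated from loss of ATP-dependent luciferase light. Cells see five compound concentrations over a 48 h exposure.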

`CN(Cc1cccc(-c2ccncc2)c1)C(=O)Oc1ccc(-c2ccc(C(N)=O)cc2)cc1` was tested. Which Potency did it give?
The Potency was “inactive”.

Which Potency does the source give for `CN(C(=O)C(c1ccccc1)c1ccccc1)[C@H](CN1CC[C@H](O)C1)c1ccccc1` here?
The Potency was “inactive”.

Which Potency does the source give for `Fc1cc(F)c2c(c1)C1C=CCC1C(c1cccnc1)N2` (configuration not stated) here?
Its Potency is 22.4 µM (active).

With `C/C=C(\C)C(=O)OC1CC2C(CC=C3CC(OC4CC(OC)C(OC5CC(OC)C(OC6CC(OC)C(OC7CC(OC)C(O)C(C)O7)C(C)O6)C(C)O5)C(C)O4)CCC32C)C2(O)CCC(C(C)=O)C12C` (configuration not stated) as the molecule, how does the activity change, negative = cytotoxicity read?
Its activity change, negative = cytotoxicity is -3.2% [at 11.6 µM] (inactive).

How did the Potency turn out when `CN=C(NS(=O)(=O)c1ccc(Cl)cc1)N1C[C@H](c2ccccc2)C(c2ccc(Cl)cc2)=N1` was run?
The Potency was “inactive”.

With `COC1CC(O[C@H]2CC[C@@]3(C)C(CCC4C3CC[C@]3(C)C(C5=CC(=O)OC5)CCC43O)C2)OC(C)C1OC1OC(COC2OC(CO)C(O)C(O)C2O)C(O)C(O)C1O` (some centres not stated) as the molecule, how does the Potency read?
The Potency was 2.24 µM (active).

For `C[C@@H]1O[C@@H](OC2CCC3(C=O)C(CCC4C3CCC3(C)C(C5=CC(=O)OC5)C(O)CC43O)C2)[C@H](O)[C@H](O)[C@H]1O[C@@H]1O[C@H](CO)[C@@H](O)[C@H](O)[C@H]1O` (some centres not stated), which Potency is on record?
Its Potency is 5.62 µM (active).

For `Cc1c(N[C@@H](c2nnc(-c3ccc(C#N)cc3)o2)[C@H](C)O)ccc(C#N)c1Cl`, which Potency is on record?
Its Potency is “inactive”.

`CC12CCC3C(C1)c1c(cc(O)c(C(=O)c4ccccc4)c1OC3(C)C)O2` (configuration not stated) was tested. Which Potency did it give?
Its Potency is “inactive”.

`CN1C(=O)[C@@H](Cc2c[nH]c3ccccc23)N=C(c2ccccc2F)c2ccccc21` was tested. Which Potency did it give?
The Potency was “inactive”.

How did the Potency turn out when `c1ccc([C@@H]2C[C@H]2NC2CCNCC2)cc1` was run?
The Potency was “inactive”.

How did the Potency turn out when `CC(C)[C@H]1OC(=O)[C@H](Cc2ccccc2)N(C)C(=O)[C@@H](C(C)C)OC(=O)[C@H](Cc2ccccc2)N(C)C(=O)[C@@H](C(C)C)OC(=O)[C@H](Cc2ccccc2)N(C)C1=O` was run?
Its Potency is “inactive”.

With `C=C1C2(C)CC3C(C)(O)C4=CC(=O)OC(C)(C)C4=CCC3(C)C13C(=O)OC(C)C3(O)C2=O` (configuration not stated) as the molecule, how does the Potency read?
Its Potency is “inactive”.

With `CN(C)[C@@H]1C(=O)C(C(N)=O)=C(O)[C@@]2(O)C(=O)C3=C(O)c4c(O)ccc(Cl)c4[C@@](C)(O)C3C[C@@H]12` (some centres not stated) as the molecule, how does the Potency read?
The Potency was “inactive”.

With `CC(=O)O[C@H]1C[C@]2(O)[C@@H]3CC[C@@H]4C[C@@H](O)CC[C@]4(C)[C@H]3CC[C@]2(C)[C@H]1c1ccc(=O)oc1` as the molecule, how does the Potency read?
Its Potency is 0.0282 µM (active).

`CN1CCC2=C(C1)c1ccccc1Cc1ccccc12` was tested. Which Potency did it give?
Its Potency is “inactive”.

How did the Potency turn out when `C=C(C)C(=O)O[C@H]1[C@@H]2[C@H](C)C(=O)O[C@@H]2C[C@@H](C)[C@@H]2C=CC(=O)[C@]21C` was run?
Its Potency is 12.6 µM (active).

`CCOc1ccc(Oc2ccc(OCc3cc(F)ccc3F)cc2)c(N)c1` was tested. Which Potency did it give?
Its Potency is “inactive”.

How did the Potency turn out when `CCN1C[C@]2(COC)CC[C@H](O)[C@@]34C5C[C@@H]6[C@@H](OC)C[C@@](OC(C)=O)(C5[C@@H]6OC(C)=O)[C@H]([C@H](OC)C23)[C@@H]14` (some centres not stated) was run?
Its Potency is “inactive”.

With `CC(C)[C@H](NC(=O)c1nn(Cc2ccc(F)cc2)c2ccccc12)C(N)=O` as the molecule, how does the Potency read?
The Potency was “inactive”.

Which Potency does the source give for `CCCN(CCC)[C@@H]1CCc2ccc3[nH]c(C#N)cc3c2C1` here?
Its Potency is “inactive”.

How did the Potency turn out when `Cc1ccc2c(c1)[C@H]1CN(C)CC[C@H]1N2C(=O)CSc1nnnn1-c1ccc(Cl)cc1` was run?
Its Potency is “inactive”.

How did the Potency turn out when `C[C@]12CC[C@H](O)C[C@@H]1CC[C@@H]1[C@@H]2CC[C@]2(C)C(=O)CC[C@@H]12` was run?
The Potency was “inactive”.

How did the Potency turn out when `CC(=O)OC[C@]12[C@H](OC(C)=O)C(=O)[C@@H]3[C@@H](O)[C@@]14O[C@@]3(C)COC(=O)c1cccnc1[C@@H](C)[C@H](C)C(=O)O[C@@H]([C@H](OC(C)=O)[C@@H]2OC(C)=O)[C@]4(C)O` was run?
The Potency was “inactive”.

`C#C[C@]1(O)CC[C@H]2[C@@H]3CC[C@H]4Cc5nc6nc7ccccc7n6cc5C[C@]4(C)[C@H]3CC[C@@]21C` was tested. Which Potency did it give?
The Potency was “inactive”.

Which Potency does the source give for `CN1C(=O)N(c2ccc(C#N)c(C(F)(F)F)c2)C(=O)[C@@]1(CO)c1ccccc1` here?
The Potency was “inactive”.

Which Potency does the source give for `CCCCCn1cc(C(=O)Oc2cccc3cccnc23)c2ccccc21` here?
Its Potency is “inactive”.

Which Potency does the source give for `C[C@]12CC[C@H](O)C[C@@H]1CC[C@@H]1[C@@H]2CC[C@]2(C)[C@@H](C3=CC(=O)OC3)CC[C@]12O` here?
Its Potency is 7.94 µM (active).

With `C[C@]12CC[C@H](O)C[C@@]1(O)CC[C@@H]1[C@@H]2CC[C@]2(C)[C@@H](c3ccc(=O)oc3)CC[C@]12O` as the molecule, how does the Potency read?
The Potency was “inactive”.

With `COC(=O)C12C(=O)C(C)(O)C(=O)C1(C)C(C)=CC1C34CCC(OC3=O)C(C)(C)C4CCC12C` (configuration not stated) as the molecule, how does the Potency read?
Its Potency is “inactive”.

With `CN1Cc2c(ccc3c2OCO3)[C@@H]2[C@H]1c1cc3c(cc1C[C@@H]2O)OCO3` as the molecule, how does the Potency read?
The Potency was 7.08 µM (active).
